{"source": "ChEMBL document CHEMBL3433997", "about": "“St. Jude Leishmania screening dataset” (2016)"}
{"target": "Glucose transporter (Leishmania mexicana) (UniProt O61059)", "test": "ST_JUDE_LEISH: Cytotoxicity at 2uM final concentration against transgenic Leishmania Mexicana promastigotes LmGT2 that are glucose transport deficient and complemented with the L. Mexicana glucose transporter 2. Activity is measured by DNA content using SYBR green in vitro", "assay_type": "functional", "units": {"inhibition": "%"}}
{"smiles": "CC(C(=O)OCCOCn1cnc2c(=O)[nH]c(N)nc21)N(C)C(=O)OC(C)(C)C", "note": "(stereo not given)", "inhibition": -3.59}
{"smiles": "CCc1cccc(-n2c(=O)c3cccnc3n2CC(=O)NC2CCCC2)c1", "inhibition": 4.05}
{"smiles": "CC1CCCCC1N(C)C1CCN(CCCNC(=O)C=Cc2cccc(C(F)(F)F)c2)CC1", "note": "(stereo not given)", "inhibition": 1.79}
{"smiles": "CC(C)CCNC(=O)C1Cc2c([nH]c3ccc(Br)cc23)C2(CCN(CCc3ccccc3)CC2)N1", "note": "(stereo not given)", "inhibition": 0.26}
{"smiles": "CN1C(=O)C(=O)N(CCCCCONC(=N)N)C1=S", "inhibition": 9.97}
{"smiles": "CC(=O)c1ccc(NC(=O)CSc2nc(-c3ccccc3Cl)ns2)cc1", "inhibition": 9.72}
{"smiles": "O=C(Nc1cccc(-c2nn3ccccc3c2-c2ccnc(Nc3ccc(NCCCN4CCOCC4)c(F)c3)n2)c1)c1c(F)cccc1F", "inhibition": 5.22}
{"smiles": "O=C1CCCN1CCCNCc1ccc(-c2ccc(-c3nc4cc(F)ccc4[nH]3)s2)cc1", "inhibition": 6.85}
{"smiles": "Cn1cnnc1Sc1ccc(CN2CCOc3ccc(C4=CCCCC4)cc3C2)o1", "inhibition": 1}
{"smiles": "COC(=O)[C@@H](NC(=O)[C@H](CC(C)C)Nc1ccc(C#N)c2ccccc12)c1ccc(O)cc1", "inhibition": -2.23}
{"smiles": "CCCCSc1nc2c(c(=O)n1Cc1ccco1)C1(CCCCC1)Cc1ccccc1-2", "inhibition": 1.89}
{"smiles": "CC(=O)c1ccc(NC(=O)NNC(=O)c2ccc(CCN3CCC(c4nc(COCC(F)(F)F)c(-c5ccc(F)cc5)o4)CC3)cc2)cc1", "inhibition": -1.37}
{"smiles": "Fc1ccc(C=NNc2nc3ccccc3[nH]2)cc1", "inhibition": 12.1}
{"smiles": "CCc1ccccc1N=C1c2c(cccc2[N+](=O)[O-])C(=O)C1C(C)=O", "note": "(stereo not given)", "inhibition": -2.14}
{"smiles": "COc1cccc(-c2ccc3c(-c4ccc(F)cc4)cnc(N)c3c2)c1", "inhibition": 2.91}
